# Test results: the supplement of paper PMC10646978
# ± gives the standard deviation.
# Key:
# Details in all cases: modulator concentration 10 µM
# [1] = system: RAW-Dual (murine macrophage reporter line); assay: NF-kB reporter (SEAP) activity fold change vs agonist alone; higher = enhanced NF-kB activity
# Outline: (§1)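 RAW-Dual murine macrophage reporter cells were seeded at 50 000 per well in 384-well plates and pre-incubated 1 hour at 37 °C with compound pin-transferred to 10 μM final. After 1 hour, a PRR agonist was added and cells incubated overnight. Supernatant NF-κB (SEAP, QUANTI-Blue, 620 nm absorbance) and IRF (Lucia luciferase, QUANTI-Luc, luminescence) signals were divided by the mean agonist-only control on the same plate to give fold change. Two replicate plates were averaged, with errors by propagation.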
# [2] = system: RAW-Dual (murine macrophage reporter line); assay: IRF reporter (Lucia luciferase) activity fold change vs agonist alone; higher = enhanced IRF activity
# Outline: as §1
# [3] = system: RAW-Dual (murine macrophage reporter line); assay: viability score (confluency relative to resting cells, overnight) (fraction); higher = more viable, active = viable (0.7 or more)
# Outline: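 Overnight exposure to 10 μM final compound was carried out on RAW-Dual macrophages in 384-well plates. IncuCyte software generated two confluency masks over all wells imaged with IncuCyte. The viability score gives confluency in relation to resting cells. A compound met the cutoff if each mask exceeded 70% of resting cells.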
# [4] = agonist: CpG ODN 1826 0.5 ug/mL
Structure (SMILES),"NF-kB reporter [1, 4]",NF-kB reporter ([1]; agonist: LPS 0.1 ug/mL),NF-kB reporter ([1]; agonist: MPLA […]),IRF reporter ([2]; agonist: 3'3'-cGAMP 10 ug/mL),IRF reporter ([2]; agonist: LPS 0.1 ug/mL),IRF reporter ([2]; agonist: MPLA […]),viability score [3]
O=Cc1cn(CCOc2ccc(Br)cc2)c2ccccc12,1.25 ± 0.13,1.06 ± 0.054,1.59 ± 0.22,0.684 ± 0.033,0.674 ± 0.043,0.67 ± 0.085,0.977 (active)
CC1(C)NC(=O)N(c2ccc([N+](=O)[O-])c(C(F)(F)F)c2)C1=O,1.26 ± 0.41,1.11 ± 0.23,0.897 ± 0.052,0.868 ± 0.035,1.17 ± 0.21,1.25 ± 0.2,0.968 (active)
COc1ccc(C=NNC(=O)c2ccc(CN3CCOCC3)cc2)cc1[N+](=O)[O-],1.01 ± 0.085,1.06 ± 0.089,0.961 ± 0.067,1.04 ± 0.039,1.47 ± 0.14,1.28 ± 0.11,0.988 (active)
CCCCC1(C)OC(=O)C(=Cc2ccc(OC)c([N+](=O)[O-])c2)C(=O)O1 (configuration not stated),0.994 ± 0.17,1.07 ± 0.11,0.951 ± 0.086,0.966 ± 0.038,1.16 ± 0.13,1.25 ± 0.15,1 (active)
N=C(N)c1ccc(OCCCCCOc2ccc(C(=N)N)cc2)cc1.O=S(=O)(O)CCO.O=S(=O)(O)CCO,0.243 ± 0.017,0.46 ± 0.037,0.492 ± 0.027,0.715 ± 0.079,1.18 ± 0.2,0.788 ± 0.16,0.305 (inactive)
Cc1cccc(OCC(=O)Nc2cccc([N+](=O)[O-])c2)c1C,0.982 ± 0.16,1.17 ± 0.14,1.03 ± 0.11,0.947 ± 0.028,1.21 ± 0.23,1.24 ± 0.21,0.974 (active)
C#CCN(C)Cc1ccccc1.Cl,0.99 ± 0.11,0.895 ± 0.059,0.98 ± 0.021,0.967 ± 0.075,1.01 ± 0.11,0.833 ± 0.2,0.999 (active)
CCCCCCCCCCCC1=C(O)C(=O)C=C(O)C1=O,0.901 ± 0.22,0.642 ± 0.034,0.675 ± 0.045,0.566 ± 0.019,0.823 ± 0.09,0.774 ± 0.086,0.167 (inactive)
COc1ccc(Nc2nc(N3CCCCC3)c3cnn(C)c3n2)cc1,0.753 ± 0.043,1.23 ± 0.096,1.08 ± 0.048,0.388 ± 0.02,0.967 ± 0.097,1.23 ± 0.12,0.969 (active)
O=C(CN1CCN(c2ccccc2F)C1=O)N1CCCC(Oc2ccncn2)C1 (configuration not stated),0.874 ± 0.21,0.941 ± 0.052,0.992 ± 0.092,0.507 ± 0.025,0.968 ± 0.15,1.13 ± 0.27,0.547 (inactive)
COc1ccc(-n2c(=O)c3c4c(sc3n3c(SC)nnc23)CCCC4)cc1,1.16 ± 0.13,1.06 ± 0.074,1.14 ± 0.044,0.971 ± 0.18,0.96 ± 0.04,0.921 ± 0.064,1 (active)
Cl.Fc1ccc([C@@H]2CCNC[C@H]2COc2ccc3c(c2)OCO3)cc1,0.575 ± 0.05,1 ± 0.051,1.23 ± 0.069,1.11 ± 0.072,1.05 ± 0.055,1.04 ± 0.2,0.253 (inactive)
c1ccc(CCn2c3ccccc3c3nnc(SCCN4CCCCC4)nc32)cc1,0.232 ± 0.018,1.05 ± 0.061,1.02 ± 0.061,0.81 ± 0.075,1.57 ± 0.17,1.57 ± 0.11,1.01 (active)
CCC(=O)Nc1ccc(NC(=O)c2ccccc2OC)cc1,0.932 ± 0.086,1.04 ± 0.083,0.997 ± 0.064,1 ± 0.042,1.25 ± 0.087,0.969 ± 0.076,1.01 (active)
COC(=O)C1=C(C)NC(C)=C(C(=O)OC(C)C)C1c1cccc2nonc12 (configuration not stated),0.79 ± 0.062,0.942 ± 0.073,1.11 ± 0.096,0.645 ± 0.04,1.08 ± 0.07,0.967 ± 0.14,1 (active)
COC(=O)C1C(O)CCC2CN3CCc4c([nH]c5ccccc45)C3CC21.Cl (configuration not stated),1.19 ± 0.28,0.917 ± 0.076,0.906 ± 0.058,0.92 ± 0.1,1.15 ± 0.25,1.23 ± 0.15,0.995 (active)
COc1ccc(-n2ncc3c(Nc4cc(OC)c(OC)c(OC)c4)ncnc32)cc1,1.13 ± 0.05,0.938 ± 0.078,1.09 ± 0.085,0.821 ± 0.044,1.04 ± 0.26,1.28 ± 0.45,0.887 (active)
COc1cc(C=Cc2nc3ccccc3nc2O)cc(OC)c1,1.06 ± 0.054,1.06 ± 0.099,1.09 ± 0.074,0.565 ± 0.029,0.834 ± 0.087,1.08 ± 0.29,0.872 (active)
Cc1nnsc1C(=O)Nc1ccccc1C(F)(F)F,1.1 ± 0.084,0.954 ± 0.077,1 ± 0.048,0.969 ± 0.039,0.993 ± 0.11,0.929 ± 0.15,1 (active)
Cc1cc(OC2CCN(S(=O)(=O)CCc3ccccc3)C2)cc(=O)n1C (configuration not stated),1.13 ± 0.069,0.929 ± 0.088,1.15 ± 0.067,0.7 ± 0.054,0.785 ± 0.19,0.738 ± 0.29,0.975 (active)
Clc1ccc(CN2CCN(c3ncnc4scc(-c5cccs5)c34)CC2)cc1,0.489 ± 0.028,1.28 ± 0.1,1.25 ± 0.074,1.16 ± 0.072,1.66 ± 0.12,1.51 ± 0.14,0.997 (active)
Cc1cccc(C)c1OCC(=O)N[C@@H](Cc1ccccc1)[C@@H](O)C[C@H](Cc1ccccc1)NC(=O)[C@H](C(C)C)N1CCCNC1=O,0.665 ± 0.082,0.889 ± 0.058,1.24 ± 0.12,0.67 ± 0.04,1.2 ± 0.071,1.37 ± 0.12,1.02 (active)
COC(=O)C1=C(C)NC(=O)CC1c1ccc(Cl)c(Cl)c1 (configuration not stated),0.982 ± 0.075,0.801 ± 0.065,0.957 ± 0.094,1.06 ± 0.036,1.16 ± 0.15,1.23 ± 0.19,1.01 (active)
CS(=O)(=O)N(CC(=O)N1CCCCCC1)c1ccc(Cl)c(C(F)(F)F)c1,0.958 ± 0.11,1.21 ± 0.081,0.958 ± 0.036,0.974 ± 0.12,1.13 ± 0.15,1.15 ± 0.24,1 (active)
CCc1c2c(nc3ccc(OC(=O)N4CCC(N5CCCCC5)CC4)cc13)-c1cc3c(c(=O)n1C2)COC(=O)[C@]3(O)CC.Cl.O.O.O,1.06 ± 0.25,1.41 ± 0.23,1.54 ± 0.55,0.866 ± 0.042,1.35 ± 0.35,1.2 ± 0.16,0.975 (active)
COC(=O)C1=CN(CC2CCCO2)C=C(C(=O)OC)C1c1ccccc1Cl (configuration not stated),1.67 ± 0.13,1.21 ± 0.069,2.32 ± 0.14,0.796 ± 0.051,0.845 ± 0.066,0.686 ± 0.043,0.982 (active)
